This is part of a sample that, as a whole, favours compounds with a hit. Of some 83,000 tested, about 20% had one in any assay.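 A percent growth of 40 corresponds to 60% growth inhibition; 0 means no net growth; -100 means all cells died. Active threshold: below 10.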 Unmarked numbers belong to inactive results. Active and inactive are the calls of the source.
Tests used:
Test in all cases: NCI-60 one-dose screen, 48 h (100 = growth as untreated, 0 = no growth, -100 = all killed)
Settings in all cases: 10 µM
BT-549 breast = tested on: BT-549 breast
MDA-MB-435 melanoma = tested on: MDA-MB-435 melanoma
SW-620 colon = tested on: SW-620 colon
MCF7 breast = tested on: MCF7 breast
HCT-116 colon = tested on: HCT-116 colon
HCC-2998 colon = tested on: HCC-2998 colon
KM12 colon = tested on: KM12 colon

Structure (SMILES) | growth (BT-549 breast) | growth (MDA-MB-435 melanoma) | growth (SW-620 colon) | growth (MCF7 breast) | growth (HCT-116 colon) | growth (HCC-2998 colon) | growth (KM12 colon)
Cc1ccc(C(=O)N2C/C(=C/c3ccccc3)C(=O)/C(=C/c3ccccc3)C2)cc1 | 49.2% | -14.1% (active) | 15.8% | 7.53% (active) | -55.5% (active) | -48% (active) | 
CC(C)(C)c1cc(Br)cc(C(C)(C)C)c1O | 111% | 95.8% | 112% | 99% | 104% | 103% | 105%
N#Cc1cccc(OCc2nc(N)nc(N)c2-c2ccc(Cl)c(Cl)c2)c1 | 40.1% | 21.3% | 17.9% | 28.5% | 12.1% | 29.8% | 25.2%
CC(=O)O[C@]1(C)CC[C@H]2[C@H](CNCCc3ccc(Cl)cc3)C(=O)O[C@@H]2C2=C(C)C(=O)C[C@H]21 | 108% | 88% | 82% | 68.4% | 83.9% | 94.6% | 
CSc1nn(-c2ccccc2)c2ncnc(Oc3ccc(C)cc3)c12 | 98% | 102% | 103% | 97.7% | 85.3% | 99.4% | 
COc1ccc(-c2cc(/C=C3\C(=O)Nc4ccc(OC)cc43)[nH]n2)cc1 | 61.5% | -25.1% (active) | 19.3% | 7.36% (active) | 25.3% | 52.8% | 8.99% (active)
Nc1c(C(=O)Nc2cccc(F)c2)sc2nc3c(cc12)C(=O)CCC3 | 48.4% | -43.8% (active) | 31.1% | 11.9% | 29% | 23.4% | 28.9%
CN(C)C=Nc1cc(Cl)ccc1Cl | 112% | 97.9% | 103% | 101% | 104% | 108% | 110%
O=C1/C(=C\c2ccc(Cl)cc2)CN(C(=S)Nc2ccccc2)C/C1=C\c1ccc(Cl)cc1 | -66.6% (active) | -82.1% (active) | -84.9% (active) | -83.9% (active) | -62.8% (active) | -89% (active) | 
CCCCC/C=C/C(=O)CCc1ccc(O)c(OC)c1 | 66.9% | 19.4% | 68.4% | 1.77% (active) | 13.6% | 21% | 31.1%
Cc1ccc(C)c(C(O)(c2cc(C)ccc2C)C2(O)CCCCC2)c1 | 100% | 105% | 96.8% | 97.6% | 90.5% | 108% | 95.4%
CN(C)CC(O)c1ccc2cc(Br)c3ccccc3c2c1 (stereo not given) | 75.8% | 42.4% | 63.7% | 35.1% | 41.2% | 25.8% | 48.6%
COc1ccc(-c2nc(-c3nc4cc(Cl)c(F)cc4[nH]3)c3ccccn23)cc1 | 91% | 64.4% | 71.6% | 58.1% | 71.4% | 72.2% | 
Cc1[nH]nc2c1C(c1cnn(C)c1)C(C#N)=C(N)O2 (stereo not given) | 102% | 101% | 102% | 98% | 104% | 110% | 
Clc1ccc(-c2cn(-c3ccccc3)c(-c3ccccc3)n2)c(Cl)c1 | -12.7% (active) | -37.2% (active) | -100% (active) | 5.1% (active) | -100% (active) | 13.7% | -88% (active)
O=S(=O)(Nc1ccccn1)c1ccc(N=Nc2ccc(O)c3ncccc23)cc1 | 1.2% (active) | 10.1% | 11.7% | 5.03% (active) | 10.6% | 35.7% | 14.1%
C#Cc1ccc(-n2c(/C=C/c3cc(OC)cc(OC)c3)nc3ncccc3c2=O)cc1 | 65.2% | 79.1% | 105% | 68.5% | 74.8% | 94.2% | 
FC(F)(F)c1ccc(-c2cnc(-n3cc(COCCN4CCCCC4)nn3)nc2NC2CCCCCC2)cc1 | 68.1% | -68.9% (active) | 4.79% (active) | -1.43% (active) | 22.3% | 6.9% (active) | 17.6%

Structure (SMILES) | growth (BT-549 breast) | growth (MDA-MB-435 melanoma) | growth (SW-620 colon) | growth (MCF7 breast) | growth (HCT-116 colon) | growth (HCC-2998 colon) | growth (KM12 colon)
O=C1/C(=C\c2ccc(F)cc2)CN(C(=O)c2ccccc2)C/C1=C\c1ccc(F)cc1 | 34.9% | -39.4% (active) | -44.4% (active) | 1.32% (active) | -55.3% (active) | 16.4% | 
COc1ccc(-c2nc3ncccn3c2-c2nnc(-c3ccsc3C)o2)cc1 | 63.6% | 94.6% | 94.6% | 77.1% | 88.9% | 102% | 98.6%
C/C(=N\Nc1nc2ccccc2s1)c1ccncn1 | 46.3% | 46.2% | 31.2% | 4.99% (active) | 5.21% (active) | 46.3% | 39.1%
COc1cc(/C=C/C(=O)c2ccc(Cl)cc2)ccc1OS(=O)(=O)c1ccc(C)cc1 | 134% | 81.2% | 6.82% (active) | 11.2% | 12.9% | 112% | 81.2%
COc1ccc2c(c1)O/C(=C\c1ncc([N+](=O)[O-])n1C)C2=O | -36.8% (active) | -78.1% (active) | -20.8% (active) | 1.94% (active) | 0.959% (active) | -58.8% (active) | -37.7% (active)
CC(C)(C#N)Nc1ccccc1 | 108% | 96.1% | 112% | 93.4% | 101% | 119% | 115%
COc1ccc2nc3ccccc3c(NCCNCC(C)O)c2c1 (stereo not given) | 30.9% | 1.44% (active) | 0.102% (active) | 4.08% (active) | 0.194% (active) | -11.8% (active) | 9.48% (active)
O=C(Nc1cccc(-n2cc(-c3ccncc3)c(-c3cc(O)cc(Cl)c3)n2)c1)Nc1ccc(Cl)c(C(F)(F)F)c1 | 47.6% | 9.57% (active) | -33.6% (active) | 13.4% | 6.95% (active) | 34.3% | 15.1%
O=S(=O)(NCCNc1nccc(-c2c(-c3ccc(F)cc3)nc3sccn23)n1)c1ccc2ccccc2c1 | 92.5% | 56.4% | 97.5% | 38.2% | 61.8% | 82.6% | 75.6%
CC12O[C@H](C[C@@H](O)[C@H]1O)n1c3ccccc3c3c4c(c5c6ccccc6n2c5c31)C(=O)N(CCCN)C4=O | 72.9% | 32.5% | 20.4% | 12.2% | 13.4% | 44.8% | 38%
O=C1/C(=C/c2ccc([N+](=O)[O-])s2)Oc2ccccc21 | -83.2% (active) | -58.1% (active) | -61.3% (active) | 1.53% (active) | -45.4% (active) | -71.4% (active) | -58.9% (active)
O=C1/C(=C\c2ccc(Cl)cc2)CN(C(=O)c2ccccc2)C/C1=C\c1ccc(Cl)cc1 | 19.8% | -18.1% (active) | -33.8% (active) | 2.9% (active) | -48.2% (active) | -71.8% (active) | 
CN(C)c1ccc(N=C2C=CC(=O)c3ccccc32)cc1 | 94.5% | -87% (active) | 93.3% | 53.1% | 78.4% | 67.3% | 54.8%
O=C(N/N=C/c1ccccc1)C(Oc1ccccc1)c1ccccc1 (stereo not given) | 105% | 44% | 96.2% | 97.9% | 87.2% | 97.3% | 84.5%
COc1ccc(Nc2ncnc3c2c(SC)nn3-c2ccccc2)cc1 | 96.5% | 97.8% | 103% | 103% | 89.2% | 103% | 
O=C1/C(=C\c2ccc(F)cc2)CN(C(=O)c2ccc([N+](=O)[O-])cc2)C/C1=C\c1ccc(F)cc1 | 5.36% (active) | -30% (active) | -58.4% (active) | -9.52% (active) | -72.7% (active) | -79.1% (active) | 
O=C(Nc1cccc(-n2cc(-c3ccncc3)c(-c3ccc(O)c(Cl)c3)n2)c1)Nc1ccc(Cl)c(Cl)c1 | 1.9% (active) | -16.7% (active) | 6.85% (active) | -0.812% (active) | 1.72% (active) | 20.5% | 0.41% (active)
COc1ccc(/C=C2/CN(C(=O)c3ccc(C)cc3)C/C(=C\c3ccc(OC)cc3)C2=O)cc1 | 94% | 41.3% | 71.3% | 32.8% | -27% (active) | 71.3% | 
